Source: PubChem BioAssay (several laboratories)
An excerpt weighted towards active compounds, which were near 3.1% of everything screened.
Anthrax LF inh2: anthrax lethal factor protease inhibition | P15917 | inhibition, % at 10 µM | 360,000 compounds, 0.12% hits | multiplex microsphere protease cleavage assay, LF; note: plate controls were buffer without enzyme for full effect and enzyme alone for no effect
BoNT-A LC inh2: blocks Botulinum neurotoxin A light chain protease; AID 588499; multiplex microsphere protease substrate cleavage, flow cytometry; 360,000 compounds, 0.17% hits; inhibition, % at 10 µM; note: plate controls were buffer without enzyme for full effect and enzyme alone for no effect
SSB-PriA inh: K. pneumoniae PriA-SSBct interaction inhibition; inhibition, % at 33 µM; 430,000 compounds, 0.6% hits; AlphaScreen SSBct-PriA binding, biotinylated peptide; in the data active = inhibition mostly above about 37%, no sharp cut-off; inactive = mostly below about 20%;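 note: plate controls were negative control peptide for no effect and reference peptide for full effect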
BoNT F protease: BoNT F light chain protease inhibition; Multiplex microsphere protease cleavage assay, flow cytometry; inhibition, % at 10 µM; 360,000 compounds, 0.22% hits; AID 588497; in the data active = inhibition above about 35%, passing the limit was not always enough; inconclusive = no clear call, values can overlap the other calls; note: plate controls were buffer without enzyme for full effect and enzyme alone for no effect
Autofluor counter: flagged as autofluorescent in microsphere protease counterscreen | fluorescence intensity (no concentration beside the values) | AID 624483 | compound autofluorescence counterscreen, microsphere flow cytometry; hits give high values | 360,000 compounds, 3.1% hits; in the data active = fluorescence intensity above about 16000; inconclusive = no clear call, values can overlap the other calls
BoNTA LC inh 1: BoNT/A light chain protease inhibition; multiplex microsphere protease assay, flow cytometry; 720 compounds, 3% hits; inhibition, % at 10 µM; shares compounds with BoNT F protease; in the data active = inhibition above about 32%
BoNT-F LC CP1: BoNT/F light chain protease inhibition. shares compounds with BoNT F protease. multiplex microsphere protease cleavage assay, flow cytometry. inhibition, % at 10 µM. 720 tested, under 10 active; call rule not given here
Anthrax LF CP1: blocks anthrax lethal factor protease; inhibition, % at 10 µM; multiplex microsphere protease cleavage assay, LF; AID 602142; 720 tested, under 10 active; shares compounds with BoNT F protease; call rule not given here
Numbers without * were called inactive; ? = inconclusive; · = no result shown. Cut-off read from the data, not from the text of the source, unless noted: active = inhibition above about 30%; inconclusive = no clear call, values can overlap the other calls; inactive = below that.

SMILES | Anthrax LF inh2 | BoNT-A LC inh2 | SSB-PriA inh | BoNT F protease | Autofluor counter | BoNTA LC inh 1 | BoNT-F LC CP1 | Anthrax LF CP1
CC(C)CCN(C(=O)c1csnn1)C(C(=O)NC1CCCC1)c1ccc(F)cc1 (stereo unspecified) | 6 | 3 | -5 | 91* | 3226 | -1 | -2 | -7
CCC(C)NC(=O)c1c(N)n(Cc2ccc3c(c2)OCO3)c2nc3ccccc3nc12 (stereo unspecified) | 14 | 30* | -18 | -14 | 4797 | 4 | -6 | -4
COc1ccc(Cl)cc1-n1c(N)c(C(=O)NCc2ccco2)sc1=S | · | · | 3 | · | · | · | · | ·
COCCNc1nnc(SCC(=O)c2c[nH]c3ccccc23)s1 | 17 | 52* | -2 | -19 | 5036 | 10 | -14 | 13
CCC1=Nc2ccccc2-c2nnc(SC)nc2O1 | -8 | 2 | 3 | 34 | 4512 | 0 | -4 | -7
COc1ccccc1Oc1ncnc2sccc12 | 0 | 5 | -6 | 37* | 3310 | -2 | -5 | -2
O=C(CCN1CCOCC1)c1ccc(Br)cc1 | -4 | 6 | -5 | 40* | 4225 | 0 | -5 | -1
COc1ccc(-n2c(=S)[nH]c3cc(C(=O)NCc4ccco4)ccc3c2=O)cc1OC | 1 | 0 | 15 | ? | 4604 | · | · | ·
CCSc1ncnc2c1sc1nc3c(cc12)COC(C)(C)C3 | 2 | 3 | 3 | 36* | 2577 | -1 | -8 | -4
Cc1cc(=O)oc2c(CN3CCCC3)c(O)c(Cl)cc12 | 30* | -3 | 1 | 10 | 3914 | 1 | -5 | 1
Cc1ccc(C(=O)Nc2ccc(S(=O)(=O)N3CCc4ccccc4C3)cc2)o1 | -3 | 4 | 5 | 36* | 8089 | 1 | -2 | -1
COc1ccccc1C(CNC(=O)C(=O)Nc1cc(C)on1)OC (stereo unspecified) | · | · | -22 | · | · | · | · | ·
COc1ccccc1C(=O)Nc1nc(-c2nnn(-c3ccccc3Br)c2C)ns1 | · | · | -7 | · | · | · | · | ·
COc1ccc(C(c2nnnn2CS(=O)(=O)c2ccc(C)cc2)N2CCN(Cc3ccccc3)CC2)cc1 (stereo unspecified) | -1 | -1 | 3 | 34 | 4894 | 1 | -3 | -1
COC(=O)c1sccc1NC(=O)c1ccco1 | -3 | 0 | -4 | 36* | 4135 | -2 | -3 | -3
Cc1cc(C)c2[nH]c(=O)c(C(c3nnnn3C(C)(C)C)N(Cc3ccco3)CC3CCCO3)cc2c1 (stereo unspecified) | -3 | 0 | -11 | 0 | 20853* | -1 | -7 | -3
CCS(=O)(=O)N1CCC(C(=O)Oc2ccccc2)CC1 | -2 | 1 | -2 | 39* | 4002 | 0 | -3 | 1
NS(=O)(=O)c1cc([N+](=O)[O-])ccc1NCc1cccnc1 | 2 | 4 | -5 | 39* | 4090 | 0 | 0 | 0
COc1ccc2c(n1)Sc1nc3ccccc3nc1N2 | 5 | 30* | -1 | 1 | 4878 | 9 | -5 | 2
CN(c1ccc(O)cc1)c1nc(-c2cccs2)cs1 | -1 | -1 | 4 | -1 | 4064 | · | · | ·
O=C(Nc1nc(-c2ccccc2)c(-c2ccccc2)s1)c1ccc(S(=O)(=O)N2CCCC2)cc1 | -4 | 3 | -7 | 1 | 15385 | -1 | -2 | 0
O=C(Nc1nc2cc3c(cc2s1)OCO3)c1ccc(Br)s1 | · | · | -9 | · | · | · | · | ·
CS(=O)(=O)c1ccc(-c2ccc(NC(=O)CSCc3ccccc3)cc2)nn1 | · | · | 2 | · | · | · | · | ·
C=CCn1c(C(CC)CC)nc2ccccc21 | -16 | -2 | -2 | 36* | 4311 | 0 | -2 | 3
CCOC(=O)C1CCCN(CC(=O)Nc2cc(C)cc(C)c2)C1 (stereo unspecified) | 1 | 0 | 3 | 1 | 3990 | · | · | ·
SMILES | Anthrax LF inh2 | BoNT-A LC inh2 | SSB-PriA inh | BoNT F protease | Autofluor counter | BoNTA LC inh 1 | BoNT-F LC CP1 | Anthrax LF CP1
CCSc1ccccc1C(=O)N1CCN(Cc2nc(C3CC3)cs2)CC1 | · | · | -10 | · | · | · | · | ·
CCOc1cccc2sc(NC(=O)Cc3ccc(Cl)cc3)nc12 | · | · | -7 | · | · | · | · | ·
Cc1ccc2nc(SCC(=O)c3c[nH]c4ccccc34)[nH]c2c1 | 14 | 58* | 0 | -17 | 5287 | 20 | -19 | 17
COc1ccc(N2C(=O)CC(N3CCN(c4ccccc4)CC3)C2=O)cc1 (stereo unspecified) | 1 | 0 | -18 | ? | 4085 | · | · | ·
Cn1nnn(-c2ccc(NC(=O)Nc3ccc4c(c3)OCO4)cc2)c1=O | · | · | -1 | · | · | · | · | ·
CC(C)CC(=O)Nc1ccc(F)c(Cl)c1 | ? | ? | -7 | ? | ? | · | · | ·
O=C(c1ccc2nsnc2c1)N1CCC(COCc2ccccc2)CC1 | · | · | 10 | · | · | · | · | ·
